Data taken from PubChem BioAssay AID504339 (National Center for Advancing Translational Sciences (NCATS), 2011).
Out of some 390,000 compounds screened, about 17,000 (4.4%) were called active. Another 8% or so got no clear call; they are omitted. Calls come from the whole dose curve; as a rule, active = well fitted inhibition curve with a large enough effect; inconclusive = small, poorly fitted or top-dose-only effect; inactive = no such curve, though single readings can be large or run the other way. This excerpt belongs to a sample that is enriched for actives.

molecular target: Lysine-specific demethylase 4A (Homo sapiens) (UniProt O75164); assay: qHTS Assay for Inhibitors of JMJD2A-Tudor Domain; conditions: AlphaScreen JMJD2A-Tudor / H3K4me3 peptide binding; series mostly up to 114 µM; note: nearly all actives have a fitted effect of over 50% in size
Potency is the fitted concentration of half-maximal effect.

Lysine-specific demethylase 4A (Homo sapiens), sequence (O75164 whole entry, looked up, the tested form may be a part): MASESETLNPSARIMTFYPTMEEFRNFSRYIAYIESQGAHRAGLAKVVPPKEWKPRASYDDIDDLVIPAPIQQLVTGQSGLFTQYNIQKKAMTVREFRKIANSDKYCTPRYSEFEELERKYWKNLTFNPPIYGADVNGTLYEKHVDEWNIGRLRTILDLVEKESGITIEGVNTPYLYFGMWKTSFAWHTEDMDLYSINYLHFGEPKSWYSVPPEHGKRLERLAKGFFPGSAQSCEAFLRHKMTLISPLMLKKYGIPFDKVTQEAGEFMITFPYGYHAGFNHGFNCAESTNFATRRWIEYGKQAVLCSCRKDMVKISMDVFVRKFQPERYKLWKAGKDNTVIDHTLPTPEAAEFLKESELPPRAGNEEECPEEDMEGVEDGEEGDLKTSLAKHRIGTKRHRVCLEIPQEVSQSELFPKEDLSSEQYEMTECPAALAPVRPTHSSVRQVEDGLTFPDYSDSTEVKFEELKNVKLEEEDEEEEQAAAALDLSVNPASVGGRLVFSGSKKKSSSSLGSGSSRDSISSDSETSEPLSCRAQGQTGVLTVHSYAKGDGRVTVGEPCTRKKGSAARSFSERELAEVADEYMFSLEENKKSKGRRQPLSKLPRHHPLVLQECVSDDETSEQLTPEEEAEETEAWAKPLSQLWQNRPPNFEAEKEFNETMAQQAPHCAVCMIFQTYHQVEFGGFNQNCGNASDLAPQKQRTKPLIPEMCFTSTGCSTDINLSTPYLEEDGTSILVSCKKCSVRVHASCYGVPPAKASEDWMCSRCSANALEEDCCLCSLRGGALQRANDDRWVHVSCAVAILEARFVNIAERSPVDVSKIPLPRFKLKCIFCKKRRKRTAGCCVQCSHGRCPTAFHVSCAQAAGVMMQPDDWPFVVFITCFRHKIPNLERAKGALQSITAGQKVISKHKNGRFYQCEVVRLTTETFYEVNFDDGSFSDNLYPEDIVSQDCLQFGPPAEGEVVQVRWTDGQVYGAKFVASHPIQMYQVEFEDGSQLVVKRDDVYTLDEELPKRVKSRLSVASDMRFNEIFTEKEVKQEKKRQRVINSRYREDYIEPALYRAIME

Potency, active:
CC(=O)NNc1cc(=O)c2c(=O)n(C)c(=O)n(C)c2[nH]1 10 µM
Cn1nnc(NC(=S)NC(=O)c2ccccc2)n1 5.01 µM
Oc1c(CN2CCN(c3ccc(F)cc3)CC2)cc(Cl)c2cccnc12 25.1 µM
COc1ccc(-c2nc(=N)sn2-c2ccccc2)cc1 5.62 µM
CC(C)CCNc1nc(N2CCCC2)c2c(c1C#N)CCN(C)C2 44.7 µM
CC(C)=CCCC1(C)C=Cc2c(ccc3c2[nH]c2cc(O)c(C)cc23)O1 (stereo unspecified) 44.7 µM
CCN(CC)S(=O)(=O)c1nnc(NC(=O)COc2ccccc2Cl)s1 31.6 µM
Cc1ccc(NC(=O)NC(=O)N(C2CCCCC2)S(=O)(=O)c2ccccc2)cc1 70.8 µM
S=c1c2[nH]cnc2ncn1CCSc1ncnc2nc[nH]c12 12.6 µM
CCOC(=O)c1[nH]cnc1C(=O)NC1CCCCC1 3.98 µM
CCc1cc2c(cc3c(=O)n(CC(=O)NCCc4ccc(OC)c(OC)c4)ncn32)s1 89.1 µM
O=c1nc(NO)ccn1C1CCCO1 (stereo unspecified) 8.91 µM
Cc1cc(C)n(-c2nnc(N3CCN(c4ccccc4)CC3)nn2)n1 50.1 µM
CC(C)OC(=O)c1ccc(NCc2cc(O)ccc2O)cc1Cl 10 µM
O=S(=O)(Nc1ccc(O)c2ccccc12)c1ccc(OC(F)(F)F)cc1 50.1 µM
Cc1ccc(N2C(=O)CC(Sc3ncn[nH]3)C2=O)cc1 (stereo unspecified) 28.2 µM
Clc1ccc(CSc2nncn3c2cc2occc23)cc1 39.8 µM
Brc1ccccc1CN1CCC(Cc2ccccc2)CC1 0.794 µM
Cc1c(CC(=O)N2CCN(C(=O)C3COc4ccccc4O3)CC2)c(=O)oc2c(O)c(O)ccc12 (stereo unspecified) 2.82 µM
Cc1nnc(N/N=C/c2ccccn2)[nH]c1=O 20 µM

Potency, inactive:
CCCCNC(=O)CSc1nccn1Cc1ccccc1
CCNC(=S)NNC(=O)C1CCN(Cc2ccccc2)CC1
COc1ccc(C)cc1Nc1n[n+](-c2ccccc2)c(-c2cccc(Cl)c2Cl)s1
COc1ccc(-c2ccc(=O)n(CC(=O)Nc3ccc(Br)cc3F)n2)cc1
CC(=O)N1CCc2cc(Br)cc(S(=O)(=O)CCC(=O)NCCc3ccc(Cl)cc3)c21
Cc1ccc(S(=O)(=O)CC(=O)NC(C)c2ccccc2)cc1 (stereo unspecified)
Cc1cc(C)cc(NC(=O)CCN2C(=O)c3ccccc3C2=O)c1
Cc1cc2nc(C)n(CCCNC(=O)Nc3ccccc3)c2cc1C
Cc1ccc(C)c(Cn2c(C)c(CNCc3ccc(F)cc3)c(C(=O)O)c2C)c1
CCc1ccc(N(CC)c2ncnc3nc[nH]c23)cc1
COc1ccccc1CNC(=O)c1ccc(CS(=O)(=O)c2ccccc2)o1
COc1ccc(OCc2ccc(-c3nc4ccccc4c(=O)n3N)o2)cc1
COc1ccc(OCCCC(=O)Oc2ccc(OC)cc2)cc1
COc1ccc(OC)c2sc(N3CCN(C(=O)C4COc5ccccc5O4)CC3)nc12 (stereo unspecified)
CCN(c1ncnc2c1cnn2-c1ccc(C)cc1)C1CCCCC1
COc1ccc2ncc3c(-c4ccc(C)c(C)c4)nn(CC(=O)NC4CCCC4)c3c2c1
Cc1cc(C(=O)O)ccc1[N+](=O)[O-]
CCOC(=O)c1c(C)[nH]c(C)c1S(=O)(=O)N1CCC(C(=O)Nc2ccc(C)c(Cl)c2)CC1
COc1ccc(C)cc1-n1c(-c2ccc(C)cc2)cc2c1CC(C)(C)CC2=O
CC(C)c1ccc(NC(=O)c2cc(S(=O)(=O)N3CCc4ccccc4C3)ccc2F)cc1
Cc1cc(C)c(NC(=O)CN2CCCCCC2)c(C)c1
O=C1c2ccccc2C(=O)N1c1ccc(S(=O)(=O)N2CCOCC2)c2ccccc12
Cc1onc(-c2ccccc2Cl)c1C(=O)NCCn1ccc2ccccc21
Oc1ccc(-n2nnnc2SCc2c(F)cccc2Cl)cc1
CCN(CC)C(=O)CCC(=O)Nc1ccc(C(=O)OC)cc1
CCCCCCSc1ccc([C@@H]2[C@H]3C(=O)N(CC)C(=O)[C@H]3[C@]3(C(=O)OC)CCCCN23)cc1
Nc1scc[n+]1Cc1cccc2cccnc12
Cc1ccc(Cl)cc1N1CCN(C(=O)c2cccn3c(=O)c4cc(Cl)ccc4nc23)CC1
CCC1CCCCN1S(=O)(=O)c1ccc(NC(=O)c2cc(=O)c3ccccc3o2)cc1 (stereo unspecified)
CCOC(=O)CN1C(C(=O)c2ccccc2)=C(OC(=O)C(C)(C)C)c2ccccc2S1(=O)=O
COc1ccc(Cl)cc1NC(=O)CN(C)CC(=O)Nc1ccc2c(c1)OCO2
CC(=O)Nc1c(C)nn(-c2ccccc2)c1N1CCC(C(=O)Nc2cc(Cl)ccc2C)CC1
Cc1ccc(CSc2nnc(-c3cnccn3)n2C)cc1
CO/N=C(\N)c1ccc([N+](=O)[O-])cc1
CCn1c(CNC(=O)C23CC4CC(CC(C4)C2)C3)nnc1SCC(=O)Nc1ccc(OC)cc1
Cc1c(Cl)cccc1NC(=O)CCS(=O)(=O)c1ccc2c(c1)oc(=O)n2C
CC1CCN(C(=O)Cn2c(=O)n(-c3ccc(Cl)cc3)c(=O)c3c4c(sc32)CCC4)CC1
CCOC(=O)c1scc(-c2ccc(C)cc2)c1S(=O)(=O)Nc1cc(C)ccc1C
CCCC(C(=O)OCCN(CC)CC)(c1ccccc1)c1ccccc1
CCN(CC)S(=O)(=O)c1ccc2c(c1)N(CC(=O)NCC(C)c1ccccc1)C(=O)CO2 (stereo unspecified)
CC(=O)N1c2ccc(S(=O)(=O)N3CCCCCC3)cc2CC1C(=O)NCc1ccccc1C (stereo unspecified)
O=C1CSC2(C(=O)N(Cc3ccccc3)c3ccccc32)N1c1cccc(F)c1 (stereo unspecified)
Cc1c(Cl)cccc1NC(=O)c1noc2c1CCCC2
CCN(CC)CCC(c1cc(OC)c(OC)c(OC)c1)c1c(OC)cc(OC)c2c(-c3ccccc3)cc(=O)oc12 (stereo unspecified)
O=C(CNC(=O)c1ccccc1)OC(C(=O)Nc1cc([N+](=O)[O-])ccc1F)c1ccccc1 (stereo unspecified)
CCCCNc1ccc(-c2nc(-c3ccncc3)no2)cc1[N+](=O)[O-]
O=C(COc1ccccc1)NCc1ccc2c(c1)CCN2C(=O)c1ccc(F)cc1
O=C(O)CCC(=O)NCc1ccc(C(=O)O)cc1
CC(C)n1c(-c2cccs2)nc2ccccc21
Cc1ccc(-n2ncc3c(=O)n(Cc4cccc(C(F)(F)F)c4)cnc32)cc1C
COC(=O)c1ccc(NC(=S)NN2CCOCC2)cc1
CCOc1ccc(OCC)c(Nc2nc3ccccc3n3nnnc23)c1
C=CCN(C(=O)c1cc(C)cc(C)c1)C1(C(=O)Nc2ccccc2)CCN(C(C)C)CC1
CCc1ccc(CNC(=O)C2CCN(c3nn4cc(-c5ccc(F)cc5)nc4s3)CC2)cc1
Cc1ccc(N(C)C(=O)C2CCN(S(=O)(=O)c3ccc4c(c3)CCCN4C(=O)C3CCC3)CC2)cc1
CCOc1ccc(Nc2c(S(=O)(=O)c3ccccc3)cnc3ccccc23)cc1
CCn1c2ccccc2c2nnc(N3CCN(c4cc(C)ccc4C)CC3)nc21
COC(=O)c1ccccc1NS(=O)(=O)c1ccc2[nH]c(=O)[nH]c2c1
CN(Cc1ccccc1)S(=O)(=O)c1ccc(F)c(C(=O)Nc2cccc(Cl)c2Cl)c1
Cc1ccc(OCC(=O)Oc2ccccc2[N+](=O)[O-])cc1
O=C(CN1C(=O)C2C3C=CC(C3)C2C1=O)NCCc1ccccc1Cl (stereo unspecified)
O=C(OCc1cc(=O)n2nc(C3CC3)sc2n1)c1ccccc1Cl
Cc1ccc(CCNC(=O)C2CCN(c3nnc(-n4cccc4CNc4ccc(C)cc4)s3)CC2)cc1
COc1cc(Cl)c(NC(=O)C(NS(=O)(=O)c2cccs2)C(C)C)c(OC)c1 (stereo unspecified)
Cc1ccc(-c2ccnc3[nH]n(-c4ccccc4)c(=O)c23)cc1
O=C(c1cccnc1)N(Cc1ccccc1)C(=O)c1cccnc1
O=S(=O)(NCC(c1ccco1)N1CCOCC1)c1cc(F)ccc1F (stereo unspecified)
CCSc1ncc(Cl)c(C(=O)Nc2c(C(=O)c3ccccc3)oc3ccccc23)n1
COc1cc(C(CC(=O)NCCC(C)C)N2Cc3ccccc3C2=O)cc(OC)c1OC (stereo unspecified)
Cc1ccc2oc(=O)c3cnn(CC(=O)N4CCN(c5cccc(Cl)c5)CC4)c3c2c1
O=C(COc1ccccc1[N+](=O)[O-])N/N=C/c1ccc[nH]1
